# Laboratory results from publication PMC11006913.
# Where a chain is given by its changes, count along the chain named.
# What was measured:
# Assay in all cases: PBM; 200 nM protein, PBS
# Details in all cases: dsDNA, one strand shown
# [1] = biological target: HOXB4 (Homo sapiens, UniProt P17483 148-234)
# [2] = biological target: T1, VENTX (Homo sapiens, UniProt O95231 78-163, R121Q)
# T1 sequence: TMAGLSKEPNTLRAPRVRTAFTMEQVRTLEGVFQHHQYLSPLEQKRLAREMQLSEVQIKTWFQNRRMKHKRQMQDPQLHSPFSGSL
# [3] = biological target: HOXB9 (Homo sapiens, UniProt P17482 171-250, T197M)
# HOXB9, sequence (P17482 171-250 T197M): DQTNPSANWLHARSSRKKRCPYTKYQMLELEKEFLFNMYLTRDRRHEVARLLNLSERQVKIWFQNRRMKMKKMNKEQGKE
# [4] = biological target: HOXA4 (Homo sapiens, UniProt Q00056 201-287, W262R)
# HOXA4 (Homo sapiens, UniProt Q00056 201-287, W262R), sequence (Q00056 201-287 W262R): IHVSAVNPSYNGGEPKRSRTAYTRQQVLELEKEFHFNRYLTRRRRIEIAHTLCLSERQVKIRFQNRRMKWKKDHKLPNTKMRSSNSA
# [5] = biological target: T2, VENTX (Homo sapiens, UniProt O95231 78-163)
# T2 sequence: T1 sequence with Q44R
# [6] = biological target: T3, VENTX (Homo sapiens, UniProt O95231 78-163, Y115F)
# T3 sequence: T1 sequence with Y38F, Q44R
# [7] = biological target: HOXA2 (Homo sapiens, UniProt O43364 129-215, R185T)
# HOXA2 (Homo sapiens, UniProt O43364 129-215, R185T), sequence (O43364 129-215 R185T): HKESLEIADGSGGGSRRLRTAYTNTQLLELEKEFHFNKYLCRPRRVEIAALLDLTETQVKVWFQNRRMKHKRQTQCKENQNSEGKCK
# [8] = biological target: HOXA4 (Homo sapiens, UniProt Q00056 201-287, R217L)
# HOXA4 (Homo sapiens, UniProt Q00056 201-287, R217L), sequence (Q00056 201-287 R217L): as the sequence (Q00056 201-287 W262R) above, with R17L, R62W counted along it
# [9] = biological target: HOXB4 (Homo sapiens, UniProt P17483 148-234, V174I)
# HOXB4 (Homo sapiens, UniProt P17483 148-234, V174I), sequence (P17483 148-234 V174I): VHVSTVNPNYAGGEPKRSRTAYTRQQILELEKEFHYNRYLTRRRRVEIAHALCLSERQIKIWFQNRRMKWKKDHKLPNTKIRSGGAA
# [10] = biological target: HOXA2 (Homo sapiens, UniProt O43364 129-215, R185K)
# HOXA2 (Homo sapiens, UniProt O43364 129-215, R185K), sequence (O43364 129-215 R185K): as the sequence (O43364 129-215 R185T) above, with T57K counted along it
# [11] = biological target: HOXA4 (Homo sapiens, UniProt Q00056 201-287)
# HOXA4 (Homo sapiens, UniProt Q00056 201-287), sequence (Q00056 201-287): as the sequence (Q00056 201-287 W262R) above, with R62W counted along it
# [12] = biological target: VAX1 (Homo sapiens, UniProt Q5SQQ9 86-172)
# VAX1 (Homo sapiens, UniProt Q5SQQ9 86-172), sequence (Q5SQQ9 86-172): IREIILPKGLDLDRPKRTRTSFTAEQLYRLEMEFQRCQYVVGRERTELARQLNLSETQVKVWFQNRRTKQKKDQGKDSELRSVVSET
# [13] = biological target: VAX1 (Homo sapiens, UniProt Q5SQQ9 86-172, T142I)
# VAX1 (Homo sapiens, UniProt Q5SQQ9 86-172, T142I), sequence (Q5SQQ9 86-172 T142I): as the sequence (Q5SQQ9 86-172) above, with T57I counted along it
# [14] = biological target: HOXA2 (Homo sapiens, UniProt O43364 129-215, Y150S)
# HOXA2 (Homo sapiens, UniProt O43364 129-215, Y150S), sequence (O43364 129-215 Y150S): as the sequence (O43364 129-215 R185T) above, with Y22S, T57R counted along it
# [15] = biological target: HOXA4 (Homo sapiens, UniProt Q00056 201-287, W262F)
# HOXA4 (Homo sapiens, UniProt Q00056 201-287, W262F), sequence (Q00056 201-287 W262F): as the sequence (Q00056 201-287 W262R) above, with R62F counted along it
# [16] = biological target: HOXA2 (Homo sapiens, UniProt O43364 129-215)
# HOXA2 (Homo sapiens, UniProt O43364 129-215), sequence (O43364 129-215): as the sequence (O43364 129-215 R185T) above, with T57R counted along it
# [17] = biological target: VAX1 (Homo sapiens, UniProt Q5SQQ9 86-172, K157R)
# VAX1 (Homo sapiens, UniProt Q5SQQ9 86-172, K157R), sequence (Q5SQQ9 86-172 K157R): as the sequence (Q5SQQ9 86-172) above, with K72R counted along it
# [18] = biological target: HESX1 (Homo sapiens, UniProt Q9UBX0 95-180, R165K)
# HESX1 (Homo sapiens, UniProt Q9UBX0 95-180, R165K), sequence (Q9UBX0 95-180 R165K): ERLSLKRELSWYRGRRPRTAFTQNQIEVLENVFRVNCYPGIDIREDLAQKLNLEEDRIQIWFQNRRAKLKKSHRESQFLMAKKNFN
# [19] = biological target: HESX1 (Homo sapiens, UniProt Q9UBX0 95-180)
# HESX1 (Homo sapiens, UniProt Q9UBX0 95-180), sequence (Q9UBX0 95-180): as the sequence (Q9UBX0 95-180 R165K) above, with K71R counted along it
# [20] = biological target: HESX1 (Homo sapiens, UniProt Q9UBX0 95-180, P111T)
# HESX1 (Homo sapiens, UniProt Q9UBX0 95-180, P111T), sequence (Q9UBX0 95-180 P111T): as the sequence (Q9UBX0 95-180 R165K) above, with P17T, K71R counted along it
# HOXB4 (Homo sapiens, UniProt P17483 148-234), sequence (P17483 148-234): as the sequence (P17483 148-234 V174I) above, with I27V counted along it
sequence,measurement,setting,value
CTCATTAA,binding signal,[1],"13.2 upbm affinity estimate (log intensity, higher = more binding, comparable within an allelic series)"
same,binding signal,[2],"12 upbm affinity estimate (log intensity, higher = more binding, comparable within an allelic series)"
same,binding signal,[3],"10.1 upbm affinity estimate (log intensity, higher = more binding, comparable within an allelic series)"
same,binding signal,[4],"10.6 upbm affinity estimate (log intensity, higher = more binding, comparable within an allelic series)"
same,binding signal,[5],"12.8 upbm affinity estimate (log intensity, higher = more binding, comparable within an allelic series)"
same,binding signal,[6],"12 upbm affinity estimate (log intensity, higher = more binding, comparable within an allelic series)"
same,binding signal,[7],"13.3 upbm affinity estimate (log intensity, higher = more binding, comparable within an allelic series)"
same,binding signal,[8],"12.5 upbm affinity estimate (log intensity, higher = more binding, comparable within an allelic series)"
same,binding signal,[9],"13.9 upbm affinity estimate (log intensity, higher = more binding, comparable within an allelic series)"
same,binding signal,[10],"13.6 upbm affinity estimate (log intensity, higher = more binding, comparable within an allelic series)"
same,binding signal,[11],"14 upbm affinity estimate (log intensity, higher = more binding, comparable within an allelic series)"
same,binding signal,[12],"13.7 upbm affinity estimate (log intensity, higher = more binding, comparable within an allelic series)"
same,binding signal,[13],"13.5 upbm affinity estimate (log intensity, higher = more binding, comparable within an allelic series)"
same,binding signal,[14],"10.7 upbm affinity estimate (log intensity, higher = more binding, comparable within an allelic series)"
same,binding signal,[15],"12 upbm affinity estimate (log intensity, higher = more binding, comparable within an allelic series)"
same,binding signal,[16],"12.9 upbm affinity estimate (log intensity, higher = more binding, comparable within an allelic series)"
same,binding signal,[17],"13.6 upbm affinity estimate (log intensity, higher = more binding, comparable within an allelic series)"
ATTCATAA,binding signal,[18],"7.97 upbm affinity estimate (log intensity, higher = more binding, comparable within an allelic series)"
same,binding signal,[19],"8.03 upbm affinity estimate (log intensity, higher = more binding, comparable within an allelic series)"
same,binding signal,[20],"7.62 upbm affinity estimate (log intensity, higher = more binding, comparable within an allelic series)"
CCAGCCCA,binding signal,[18],"6.4 upbm affinity estimate (log intensity, higher = more binding, comparable within an allelic series)"
same,binding signal,[19],"6.43 upbm affinity estimate (log intensity, higher = more binding, comparable within an allelic series)"
same,binding signal,[20],"6.48 upbm affinity estimate (log intensity, higher = more binding, comparable within an allelic series)"
GACTCGGC,binding signal,[1],"7.87 upbm affinity estimate (log intensity, higher = more binding, comparable within an allelic series)"
same,binding signal,[9],"7.65 upbm affinity estimate (log intensity, higher = more binding, comparable within an allelic series)"
ATTGAACC,binding signal,[18],"7.56 upbm affinity estimate (log intensity, higher = more binding, comparable within an allelic series)"
same,binding signal,[19],"7.77 upbm affinity estimate (log intensity, higher = more binding, comparable within an allelic series)"
same,binding signal,[20],"7.33 upbm affinity estimate (log intensity, higher = more binding, comparable within an allelic series)"
CAGGGGGC,binding signal,[1],"7.45 upbm affinity estimate (log intensity, higher = more binding, comparable within an allelic series)"
same,binding signal,[2],"7.88 upbm affinity estimate (log intensity, higher = more binding, comparable within an allelic series)"
same,binding signal,[5],"8.14 upbm affinity estimate (log intensity, higher = more binding, comparable within an allelic series)"
same,binding signal,[6],"7.91 upbm affinity estimate (log intensity, higher = more binding, comparable within an allelic series)"
same,binding signal,[7],"7.09 upbm affinity estimate (log intensity, higher = more binding, comparable within an allelic series)"
same,binding signal,[9],"7.54 upbm affinity estimate (log intensity, higher = more binding, comparable within an allelic series)"
same,binding signal,[10],"10.1 upbm affinity estimate (log intensity, higher = more binding, comparable within an allelic series)"
same,binding signal,[14],"10.3 upbm affinity estimate (log intensity, higher = more binding, comparable within an allelic series)"
same,binding signal,[16],"7.35 upbm affinity estimate (log intensity, higher = more binding, comparable within an allelic series)"
GACGCCGC,binding signal,[1],"7.74 upbm affinity estimate (log intensity, higher = more binding, comparable within an allelic series)"
same,binding signal,[9],"7.51 upbm affinity estimate (log intensity, higher = more binding, comparable within an allelic series)"
CAGGACCC,binding signal,[1],"7.14 upbm affinity estimate (log intensity, higher = more binding, comparable within an allelic series)"
same,binding signal,[4],"9.96 upbm affinity estimate (log intensity, higher = more binding, comparable within an allelic series)"
same,binding signal,[8],"9.81 upbm affinity estimate (log intensity, higher = more binding, comparable within an allelic series)"
same,binding signal,[9],"7.15 upbm affinity estimate (log intensity, higher = more binding, comparable within an allelic series)"
same,binding signal,[11],"9.67 upbm affinity estimate (log intensity, higher = more binding, comparable within an allelic series)"
same,binding signal,[15],"9.89 upbm affinity estimate (log intensity, higher = more binding, comparable within an allelic series)"
CATAATAC,binding signal,[18],"7.93 upbm affinity estimate (log intensity, higher = more binding, comparable within an allelic series)"
same,binding signal,[19],"8.07 upbm affinity estimate (log intensity, higher = more binding, comparable within an allelic series)"
same,binding signal,[12],"10.4 upbm affinity estimate (log intensity, higher = more binding, comparable within an allelic series)"
same,binding signal,[13],"10 upbm affinity estimate (log intensity, higher = more binding, comparable within an allelic series)"
same,binding signal,[17],"10.1 upbm affinity estimate (log intensity, higher = more binding, comparable within an allelic series)"
AATAGTGT,binding signal,[18],"7.52 upbm affinity estimate (log intensity, higher = more binding, comparable within an allelic series)"
same,binding signal,[19],"7.75 upbm affinity estimate (log intensity, higher = more binding, comparable within an allelic series)"
same,binding signal,[20],"7.31 upbm affinity estimate (log intensity, higher = more binding, comparable within an allelic series)"
